A selection: hits, their analogues and other compounds. The true share with any hit is near 9.9%.
SW480 rereplic: A quantitative high throughput screen for small molecules that induce DNA re-replication in SW480 colon adenocarcinoma cells | SW480 DNA re-replication, Hoechst DNA content imaging, 48 h | Potency, µM (series often up to 46.1 µM), actives largely listed as activators | 340,000 compounds, 1.8% hits; note: nearly all actives have a fitted effect of over 55% in size
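Cells (250 per well) received 23 nL compound or DMSO by pin tool and were kept 48 hr at 37 C, 5% CO2. Nuclei were then stained with Hoechst for 40 min and scanned for DNA content.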
KB-V1 MDR tox: qHTS assay for MDR1-selective chemotherapeutics: Primary screen using the drug-selected MDR subline cells KB-V1; AID 1347076, 2019; 400,000 compounds, 3.4% hits; KB-V1 MDR cells viability, CellTiter-Glo, 72 h; Potency, µM (top dose mostly 46.1 µM), usual class: cytotoxic; note: nearly all actives have a fitted effect of over 60% in size
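Compound-treated KB-V1 multidrug-resistant cells, 72 h, 37 degrees C; viability by CellTiter-Glo. Fitted qHTS curves give the values.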
MCF10A rerep: A quantitative high throughput screen for small molecules that induce DNA re-replication in MCF 10a normal breast cells | MCF 10A DNA re-replication, Hoechst nuclear intensity, 48 h | Potency, µM (titrated, usually from 46.1 µM), usual class: activators | 350,000 compounds, 2.9% hits; note: nearly all actives have a fitted effect of over 50% in size
IL1B secr inh: qHTS for Inhibitors of Inflammasome Signaling: IL-1-beta AlphaLISA Primary Screen | activity change, % at 57.5 µM | THP-1 LPS/ATP IL-1B secretion, AlphaLISA, 16 h; active compounds read low | 360,000 compounds, 4.7% hits; in the data active = activity change below about -50%; inconclusive = mostly about -30% to -49%
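THP-1 cells pretreated 1 hr with compounds (up to 57.5 uM final), then stimulated with LPS (250 ng/mL final) plus ATP (1.25 mM final); secreted IL-1B measured by AlphaLISA after 16 hr, decreased signal indicating inhibition.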
KB-3-1 cytotox: qHTS assay for MDR1-selective chemotherapeutics: Primary screen using the parental adenocarcinoma cell KB-3-1; 400,000 compounds, 1.4% hits; KB-3-1 viability, CellTiter-Glo ATP luminescence, 72 h; Potency, µM (series often up to 46.1 µM), actives largely listed as cytotoxic; note: nearly all actives have a fitted effect of over 60% in size
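KB-3-1 parental drug-naive adenocarcinoma cells in DMEM/10% FBS, incubated 72 h at 37 C with pin-transferred compounds across a concentration series. Viability by CellTiter-Glo luminescence; concentration-response curves fitted after normalization.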
A number is an active result; 0 = inactive; ? = inconclusive; - = not tested or not shown; [ ] = remark or other dose. Unless noted, calls come from the whole dose curve; as a rule, active = well fitted curve in the direction sought with a large enough effect; inconclusive = small, poorly fitted or top-dose-only effect, or another doubt; inactive = no such curve, though single readings can be large; an effect the other way counts as inactive or inconclusive.

SMILES | SW480 rereplic | KB-V1 MDR tox | MCF10A rerep | IL1B secr inh | KB-3-1 cytotox
CCCCn1c(SCc2nnc(-c3ccccc3)o2)nc2c1c(=O)n(C)c(=O)n2C | 0 | 2.6µM | 0 | 0 | 0
O=C(N/N=C\c1cccc(Cl)c1)c1ccc(Cn2cc(Br)c([N+](=O)[O-])n2)o1 | ? | 21µM | ? | 0 | ?
N#Cc1c(NC(=O)c2cccnc2)sc2c1CCC2 | 16µM | 5.8µM | 5.8µM | 0 | 9.2µM
O=C(c1cc(C2CC2)nn1-c1ccccc1)N1CCN(c2ncc(C(F)(F)F)cc2Cl)CC1 | 0 | 16µM | 13µM | 0 | 0
CC1=CC(C)(C(Cl)(Cl)Cl)C(C)=CC1=NO (stereo unspecified) | - | 0 | - | 0 | 0
CC(C)c1ccc(C(O)P(=O)(OC2CCCCC2)OC2CCCCC2)cc1 (stereo unspecified) | ? | ? | 20.6µM | -91.9 | ?
CCN1CCN(CCOc2cccc(Cl)c2Cl)CC1 | ? | 0 | ? | 0 | 0
Cc1cccc(-c2cc(C(=O)Nc3cccnc3)c3ccccc3n2)c1 | 0 | ? | ? | 0 | ?
COC1=C(Br)C(=O)c2nc(C)ccc2C1=O | - | 0 | - | 0 | 0
COc1ccccc1NC(=O)c1c(N=Cc2c(O)ccc3ccccc23)cnn1C | ? | ? | ? | 0 | 21µM
O=C(Nc1ccncc1Cl)c1ccncc1 | 0 | 0 | 0 | 0 | 0
COc1ccc(-c2ccc(C#N)c(SCC(=O)Nc3sc4c(c3C#N)CCC4)n2)cc1 | 3.3µM | 0 | ? | 0 | 0
COc1cccc(/C=C2\SC(=S)N(CC3CCCO3)C2=O)c1 (stereo unspecified) | 0 | 0 | ? | -70.7 | 0
COc1ccc(-c2cc(C(=O)O)[nH]n2)cc1OC | 0 | 0 | 0 | 0 | 23µM
CC(C)(CNC(=O)c1ccc(Br)o1)N1CCOCC1 | 0 | 0 | 0 | 0 | 0
O=C(NCc1ccccc1)c1cnc(Cl)c(Cl)c1 | 0 | 0 | 0 | 0 | 0
CCn1c(C)c(CS(=O)(=O)c2ccccc2)[nH]c1=O | 8.2µM | 0 | 7.3µM | 0 | 0
Cc1ccc(-n2c(SCC(=O)Nc3cccc(S(N)(=O)=O)c3)nc3ccccc32)cc1 | 0 | 0 | 16µM | 0 | 15µM
Clc1ccc(Nc2ncnc3c2cnn3-c2ccccc2)cc1 | 0 | ? | 0 | -53 | 0
O=C(Cn1cnc2c(cnn2-c2ccccc2)c1=O)N1CCOCC1 | 0 | 0 | 0 | 0 | ?
COc1ccc([N+](=O)[O-])cc1NCc1ccccc1 | 0 | ? | 0 | -89 | ?
COc1ccc(OC)c(/C=C/c2c([N+](=O)[O-])c(=O)n(C)c(=O)n2C)c1 | 0 | 0 | 0 | 0 | 21µM
COc1cccc(C(C(=O)NCc2ccccc2)N(C(=O)c2csnn2)C2CC2)c1 (stereo unspecified) | 0 | 0 | 0 | 0 | 0
NC(=O)COC(=O)c1c2c(nc3ccccc13)CCCCC2 | 0 | ? | 0 | 0 | 0
COc1c2c(c(CCC(=O)O)c3c1C=CC(C)(C)O3)OC(C)(C)C=C2 | 0 | 0 | 0 | 0 | 0
SMILES | SW480 rereplic | KB-V1 MDR tox | MCF10A rerep | IL1B secr inh | KB-3-1 cytotox
COCCCn1c(SCC(=O)NCc2ccco2)nc2sc3c(c2c1=O)CCC3 | 0 | 0 | 0 | 0 | 0
CCn1cc([N+](=O)[O-])c(C(=O)N2N=C(c3ccc(O)c(OC)c3)CC2c2ccccc2O)n1 (stereo unspecified) | 0 | ? | 0 | 0 | ?
N=c1c2c(n(Cc3ccc(Cl)c(Cl)c3)c3c1CCC3)CCCC2 | 0 | 0 | ? | -72.3 | 0
Cn1c(SCc2c(Cl)cccc2Cl)nnc1-c1ccc2nonc2c1 | 0 | 0 | ? | 0 | 0
Cc1csc2sc(-c3ccnc(SCC(=O)NCc4ccccc4)n3)c(C)c12 | 18µM | 5.8µM | ? | 0 | ?
COc1ccccc1NC(=O)C1=C(C)Nc2nc(-c3ccco3)nn2C1c1cccc(C)c1 (stereo unspecified) | - | 0 | - | - | 0
O=C(CSc1nnc(-c2ccc(O)cc2)n1Cc1ccccc1)NNC(=O)c1ccc(Br)cc1 | 0 | 0 | 0 | -66 | 0
Cn1cc(/C=C/c2cc[n+](C)cc2)c2cc(Cl)ccc21 | 11.2µM | 0 | 13µM | -60.4 | 0.92µM
